Results on 39 sequences are retold here after publication PMC11006913.

HOXC10 (Homo sapiens, UniProt Q9NYD6 254-340, K271E), sequence (Q9NYD6 254-340 K271E): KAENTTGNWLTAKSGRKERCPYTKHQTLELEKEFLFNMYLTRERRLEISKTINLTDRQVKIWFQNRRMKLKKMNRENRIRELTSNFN

In one assay the target is HOXC10 (Homo sapiens, UniProt Q9NYD6 254-340). Description: PBM; 200 nM protein, PBS. Particulars: dsDNA, one strand shown.
HOXC10 (Homo sapiens, UniProt Q9NYD6 254-340), sequence (Q9NYD6 254-340): as the sequence (Q9NYD6 254-340 K271E) above, with E18K counted along it
Consider CCTTGCGA, for which the binding signal was 10 upbm affinity estimate (log intensity, higher = more binding, comparable within an allelic series).
On the same count and under the same terms, next, ATTACAGG: 11.1 upbm affinity estimate (log intensity, higher = more binding, comparable within an allelic series).
Still for that read-out and setting: the value for ATACTATA was 11.1 upbm affinity estimate (log intensity, higher = more binding, comparable within an allelic series).
Regarding GCGGTGCC, the binding signal is 10 upbm affinity estimate (log intensity, higher = more binding, comparable within an allelic series).
Same read-out and setting: next, GCCTAATA: 11 upbm affinity estimate (log intensity, higher = more binding, comparable within an allelic series); CCGACTCG: 10.1 upbm affinity estimate (log intensity, higher = more binding, comparable within an allelic series).
The same measure, in the same setting: the value for GCGACGAC was 10.1 upbm affinity estimate (log intensity, higher = more binding, comparable within an allelic series); that for CATAAATA was 12.1 upbm affinity estimate (log intensity, higher = more binding, comparable within an allelic series); that for ATGTGCTA was 10.7 upbm affinity estimate (log intensity, higher = more binding, comparable within an allelic series).
For the sequence GCTCCCGA, the binding signal was 9.93 upbm affinity estimate (log intensity, higher = more binding, comparable within an allelic series).
Still for that read-out and setting: next, CCGGTGAC: 10 upbm affinity estimate (log intensity, higher = more binding, comparable within an allelic series); GCGAGTCC: 10.1 upbm affinity estimate (log intensity, higher = more binding, comparable within an allelic series); GAAGCTCC: 10.1 upbm affinity estimate (log intensity, higher = more binding, comparable within an allelic series).
Consider CCGAACTC, for which the binding signal was 9.95 upbm affinity estimate (log intensity, higher = more binding, comparable within an allelic series).
Turning to CAGCGCCC, the binding signal is 9.88 upbm affinity estimate (log intensity, higher = more binding, comparable within an allelic series).
Still for that read-out and setting: the value for GACTGGGC was 9.98 upbm affinity estimate (log intensity, higher = more binding, comparable within an allelic series); that for ATAAAAAG was 12.1 upbm affinity estimate (log intensity, higher = more binding, comparable within an allelic series); that for CGAGGAGC was 9.97 upbm affinity estimate (log intensity, higher = more binding, comparable within an allelic series).
On the same count and under the same terms, next, ATGTCATA: 11.1 upbm affinity estimate (log intensity, higher = more binding, comparable within an allelic series).
Same read-out and setting: next, ATATCAGG: 10.6 upbm affinity estimate (log intensity, higher = more binding, comparable within an allelic series); TTGGCCAA: 9.97 upbm affinity estimate (log intensity, higher = more binding, comparable within an allelic series); CGCCGGCC: 9.95 upbm affinity estimate (log intensity, higher = more binding, comparable within an allelic series).
With GGGGCTAC, the binding signal was 10.1 upbm affinity estimate (log intensity, higher = more binding, comparable within an allelic series).
On the same count and under the same terms, next, CAGCGCGG: 10 upbm affinity estimate (log intensity, higher = more binding, comparable within an allelic series); ATAACACC: 11.1 upbm affinity estimate (log intensity, higher = more binding, comparable within an allelic series).
Take ATAGATGA: the binding signal is 10.8 upbm affinity estimate (log intensity, higher = more binding, comparable within an allelic series).
On the same count and under the same terms, the value for ATACTAAT was 11.3 upbm affinity estimate (log intensity, higher = more binding, comparable within an allelic series); that for CTCAGGAA was 10.1 upbm affinity estimate (log intensity, higher = more binding, comparable within an allelic series).
The same measure, in the same setting: the value for CTCTCCGA was 9.99 upbm affinity estimate (log intensity, higher = more binding, comparable within an allelic series); that for CTCCTCTC was 10 upbm affinity estimate (log intensity, higher = more binding, comparable within an allelic series).
Same read-out and setting: the value for AGCTGGGC was 10 upbm affinity estimate (log intensity, higher = more binding, comparable within an allelic series); that for AGGGCCAG was 9.98 upbm affinity estimate (log intensity, higher = more binding, comparable within an allelic series); that for CCCGAGAC was 9.98 upbm affinity estimate (log intensity, higher = more binding, comparable within an allelic series).
With AATCATCA, the binding signal was 10.9 upbm affinity estimate (log intensity, higher = more binding, comparable within an allelic series).
On the same count and under the same terms, next, CCCGGGCG: 10.1 upbm affinity estimate (log intensity, higher = more binding, comparable within an allelic series).
The same measure, in the same setting: next, GCATATAA: 11.4 upbm affinity estimate (log intensity, higher = more binding, comparable within an allelic series); ACGCTGGA: 9.94 upbm affinity estimate (log intensity, higher = more binding, comparable within an allelic series).
In the case of AGCTTCTG, the binding signal is 10.1 upbm affinity estimate (log intensity, higher = more binding, comparable within an allelic series).
Same read-out and setting: next, CTTTCTTC: 9.98 upbm affinity estimate (log intensity, higher = more binding, comparable within an allelic series).

The next assay has as its target HOXC10 (Homo sapiens, UniProt Q9NYD6 254-340, K271E). Kind of assay: PBM; 200 nM protein, PBS. The note with it: dsDNA, one strand shown.
Turning to CCTTGCGA, the binding signal was 10.1 upbm affinity estimate (log intensity, higher = more binding, comparable within an allelic series).
The same measure, in the same setting: the value for ATTACAGG was 10.9 upbm affinity estimate (log intensity, higher = more binding, comparable within an allelic series); that for ATACTATA was 11 upbm affinity estimate (log intensity, higher = more binding, comparable within an allelic series).
Same read-out and setting: the value for GCGGTGCC was 10 upbm affinity estimate (log intensity, higher = more binding, comparable within an allelic series).
The same measure, in the same setting: the value for GCCTAATA was 10.9 upbm affinity estimate (log intensity, higher = more binding, comparable within an allelic series); that for CCGACTCG was 10.1 upbm affinity estimate (log intensity, higher = more binding, comparable within an allelic series); that for GCGACGAC was 10 upbm affinity estimate (log intensity, higher = more binding, comparable within an allelic series).
CATAAATA: the binding signal was 11.5 upbm affinity estimate (log intensity, higher = more binding, comparable within an allelic series).
The same measure, in the same setting: next, ATGTGCTA: 10.7 upbm affinity estimate (log intensity, higher = more binding, comparable within an allelic series); GCTCCCGA: 10.1 upbm affinity estimate (log intensity, higher = more binding, comparable within an allelic series).
Turning to CCGGTGAC, the binding signal was 10 upbm affinity estimate (log intensity, higher = more binding, comparable within an allelic series).
Same read-out and setting: the value for GCGAGTCC was 10.1 upbm affinity estimate (log intensity, higher = more binding, comparable within an allelic series); that for GAAGCTCC was 10.1 upbm affinity estimate (log intensity, higher = more binding, comparable within an allelic series).
On the same count and under the same terms, the value for CCGAACTC was 10 upbm affinity estimate (log intensity, higher = more binding, comparable within an allelic series); that for CAGCGCCC was 9.95 upbm affinity estimate (log intensity, higher = more binding, comparable within an allelic series); that for GACTGGGC was 10 upbm affinity estimate (log intensity, higher = more binding, comparable within an allelic series).
Still for that read-out and setting: next, ATAAAAAG: 11.5 upbm affinity estimate (log intensity, higher = more binding, comparable within an allelic series); CGAGGAGC: 9.97 upbm affinity estimate (log intensity, higher = more binding, comparable within an allelic series).
As for ATGTCATA, the binding signal was 11.1 upbm affinity estimate (log intensity, higher = more binding, comparable within an allelic series).
Same read-out and setting: the value for ATATCAGG was 10.7 upbm affinity estimate (log intensity, higher = more binding, comparable within an allelic series); that for TTGGCCAA was 9.93 upbm affinity estimate (log intensity, higher = more binding, comparable within an allelic series); that for CGCCGGCC was 9.99 upbm affinity estimate (log intensity, higher = more binding, comparable within an allelic series).
Still for that read-out and setting: the value for GGGGCTAC was 10.1 upbm affinity estimate (log intensity, higher = more binding, comparable within an allelic series).
Still for that read-out and setting: next, CAGCGCGG: 9.95 upbm affinity estimate (log intensity, higher = more binding, comparable within an allelic series).
With ATAACACC, the binding signal is 10.8 upbm affinity estimate (log intensity, higher = more binding, comparable within an allelic series).
On the same count and under the same terms, the value for ATAGATGA was 10.8 upbm affinity estimate (log intensity, higher = more binding, comparable within an allelic series).
The same measure, in the same setting: next, ATACTAAT: 11.2 upbm affinity estimate (log intensity, higher = more binding, comparable within an allelic series).
Same read-out and setting: the value for CTCAGGAA was 10 upbm affinity estimate (log intensity, higher = more binding, comparable within an allelic series).
On to CTCTCCGA, for which the binding signal was 9.97 upbm affinity estimate (log intensity, higher = more binding, comparable within an allelic series).
As to CTCCTCTC, the binding signal was 10 upbm affinity estimate (log intensity, higher = more binding, comparable within an allelic series).
Still for that read-out and setting: next, AGCTGGGC: 10 upbm affinity estimate (log intensity, higher = more binding, comparable within an allelic series); AGGGCCAG: 10 upbm affinity estimate (log intensity, higher = more binding, comparable within an allelic series); CCCGAGAC: 9.98 upbm affinity estimate (log intensity, higher = more binding, comparable within an allelic series).
On the same count and under the same terms, the value for AATCATCA was 10.9 upbm affinity estimate (log intensity, higher = more binding, comparable within an allelic series).
For CCCGGGCG, the binding signal is 10.1 upbm affinity estimate (log intensity, higher = more binding, comparable within an allelic series).
The same measure, in the same setting: the value for GCATATAA was 11.2 upbm affinity estimate (log intensity, higher = more binding, comparable within an allelic series); that for ACGCTGGA was 10.1 upbm affinity estimate (log intensity, higher = more binding, comparable within an allelic series); that for AGCTTCTG was 10 upbm affinity estimate (log intensity, higher = more binding, comparable within an allelic series).
On the same count and under the same terms, next, CTTTCTTC: 10.1 upbm affinity estimate (log intensity, higher = more binding, comparable within an allelic series).
